The panel holds about 83,000 compounds, 20% with a hit somewhere; the sample as a whole holds those more often.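 Compound tested at a single concentration for 48 hours in 96-well plates; a percent growth value below 10 was scored as active.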 Activity calls are given as the source filed them.

Among the data in PubChem BioAssay (NCI) are growth values, retold here.

The first experiment deals with HCC-2998 colon. The experiment can be described thus: NCI-60 one-dose screen, 48 h (100 = growth as untreated, 0 = no growth, -100 = all killed). The note with it: 10 µM unless noted.
Consider `COc1ccc(-c2oc3cc(O)c(OC)c(O)c3c(=O)c2OC)cc1O`, for which the growth was 90.1% (inactive).
Still for that read-out and setting: in the case of `c1ccc(-c2nnc(Nc3nnc(-c4ccccc4)s3)s2)cc1` it was 108% (inactive); in that of `CCN1CCN(c2cc(-c3cn[nH]c3-c3cc(C)cc(OC)c3)nc(-c3cccnc3)n2)CC1`, 91.3% (inactive).
`CCCn1cnc2c1c(=O)n(CCCCC(C)=O)c(=O)n2C`: the growth was 100% (inactive).
With `O=C1C2C3C=CC(O3)C2C(=O)N1Nc1ccccc1` (stereo unspecified), the growth is 102% (inactive).
In the case of `O=C(Nc1ccncc1)C(=O)c1cn(S(=O)(=O)c2cccc(F)c2)c2ccccc12`, the growth is 66.2% (inactive).
As for `COc1ccc(-c2csc(NC(=O)c3cc(OC)c(OC)c(OC)c3)n2)cc1`, the growth was 112% (inactive).
As for `CCC1=C(c2ccc(OC)cc2)C(C)(C)Oc2cc(O)c(CN3CCCC3)cc21`, the growth was 18.1% (inactive).
The same measure, in the same setting: the result for `CCOc1nc(-c2ccccc2)cc2c(O)c(-c3nnco3)[nH]c(=O)c12` reads 61.5% (inactive); that for `C=C1CC[C@@H]2[C@](C)(COC(C)=O)[C@H](OC(C)=O)CC[C@@]2(C)[C@@H]1CC(Nc1ccc(S(=O)(=O)Nc2cc(C)on2)cc1)C1=CCOC1=O` (stereo partly specified), 68.3% (inactive).
Same read-out and setting: the result for `COc1ccc(C2=NN(C(=O)c3cc(OC)c(OC)c(OC)c3)C(c3ccc(C#N)cc3)C2)cc1OC` (stereo unspecified) reads 35.2% (inactive).
With `O=C1/C(=N/O)CCc2ccccc21`, the growth was 103% (inactive).
Same read-out and setting: in the case of `O=C(/C=C/c1cccnc1)NCCCCC1CCCN(C(=O)c2ccccc2)C1` (stereo unspecified) it was 46.6% (inactive).
In the case of `COc1ccc(Nc2ccnc(NCCCNc3ccnc4cc(Cl)ccc34)n2)cc1`, the growth was -74.9% (active).
Take `COc1ccc2nc(NC(=O)c3cc(-c4ccc(F)cc4)n4nc(-c5ccccc5)cc4n3)sc2c1`: the growth is 98.6% (inactive).
On to `COc1cc(/C=C/C(=O)N2CCN(C(=O)/C=C/c3ccccc3)CC2)cc(OC)c1OC`, for which the growth was 102% (inactive).
`O=C1C[C@@H]2/C(=C(O)\C=C\c3ccccc3)C(=O)C=C[C@@H]2O1`: the growth was 99.6% (inactive).
For `COc1cc(/C=C/c2nnc(-c3cc(-c4ccccc4)n[nH]3)o2)cc(OC)c1OC`, the growth is 98.3% (inactive).
The same measure, in the same setting: in the case of `O=[N+]([O-])c1ccc2c(c1)S(=O)c1cc([N+](=O)[O-])ccc1N2` it was 104% (inactive); in that of `C/C(=C\CCc1ccoc1)CC/C=C(\C)CCCN1CCC(CO)CC1`, 46.5% (inactive); in that of `COc1cc(C2NC(c3ccc(Cl)cc3)C(C)/C(=N/NC(N)=S)C2C)cc(OC)c1OC` (stereo unspecified), 126% (inactive).
On the same count and under the same terms, the result for `CCC(CC)NCCCCCNc1cc(OC)cc2cccnc12` reads 117% (inactive).
Regarding `CCOc1nc(-c2ccccc2)cc2c(O)c(C(=O)n3nc(C)cc3C)[nH]c(=O)c12`, the growth is 112% (inactive).
With `O=C(/C(=N/O)S(=O)(=O)c1ccccc1)c1cccs1`, the growth was 93.2% (inactive).
As for `COc1cc(C2NC(c3ccc(Cl)cc3)C(C)C(=NC(=O)c3cnccn3)C2C)cc(OC)c1OC` (stereo unspecified), the growth is 129% (inactive).
As to `COc1ccc2c(c1)C(=O)/C(=C/c1ccc([N+](=O)[O-])s1)O2`, the growth is -6.91% (active).
Same read-out and setting: in the case of `COc1cc(C(=O)/C=C/c2cccnc2Nc2ccccc2)cc(OC)c1OC` it was -76.7% (active); in that of `CCCCn1c(Cc2ccc(Cl)cc2)nc2cc(OC)c(OC)cc2c1=O`, 75.8% (inactive).
On to `OCCOc1c(Cl)cc(Cl)cc1Cl`, for which the growth was 110% (inactive).
Turning to `COc1ccc2nc3cc(Cl)ccc3c(N3CCN(c4ccnc(Nc5ccc(F)cc5)n4)CC3)c2c1`, the growth was 79.5% (inactive).
On to `COc1ccc(-c2cc(Cc3cccs3)c(=O)n(Cn3ccc4ccccc43)n2)cc1`, for which the growth is 107% (inactive).
In the case of `CCc1[nH]nc(-c2ccc(OC)cc2)c1-c1ccccc1OCCN(CC)CC`, the growth was 103% (inactive).
Turning to `COc1ccc(-c2cc(C(=O)Nc3nc4cc(C)c(C)cc4s3)nc3cc(-c4ccccc4)nn23)cc1OC`, the growth was 99.7% (inactive).
In the case of `Nc1ccc2c3c(cccc13)-c1ccccc1-2`, the growth is 103% (inactive).
On the same count and under the same terms, in the case of `COc1cccc(-c2nnc(N)o2)c1` it was 83.3% (inactive).
Still for that read-out and setting: in the case of `COc1cc2c(cc1OCCCOc1ccc(-c3cc4ccccc4c4ccccc34)cc1)N=C[C@@H]1CCCN1C2=O` it was 2.28% (active).

Another experiment relates to KM12 colon. The experiment is described as above. The note with it: 10 µM unless noted.
As to `COc1ccc(-c2oc3cc(O)c(OC)c(O)c3c(=O)c2OC)cc1O`, the growth is 2.13% (active).
As to `c1ccc(-c2nnc(Nc3nnc(-c4ccccc4)s3)s2)cc1`, the growth was 113% (inactive).
With `CCN1CCN(c2cc(-c3cn[nH]c3-c3cc(C)cc(OC)c3)nc(-c3cccnc3)n2)CC1`, the growth was 50.6% (inactive).
Consider `CCCn1cnc2c1c(=O)n(CCCCC(C)=O)c(=O)n2C`, for which the growth is 114% (inactive).
Consider `O=C1C2C3C=CC(O3)C2C(=O)N1Nc1ccccc1` (stereo unspecified), for which the growth was 115% (inactive).
For `O=C(Nc1ccncc1)C(=O)c1cn(S(=O)(=O)c2cccc(F)c2)c2ccccc12`, the growth was 27.6% (inactive).
Regarding `COc1ccc(-c2csc(NC(=O)c3cc(OC)c(OC)c(OC)c3)n2)cc1`, the growth is 108% (inactive).
Still for that read-out and setting: the result for `CCC1=C(c2ccc(OC)cc2)C(C)(C)Oc2cc(O)c(CN3CCCC3)cc21` reads 81.1% (inactive).
Consider `CCOc1nc(-c2ccccc2)cc2c(O)c(-c3nnco3)[nH]c(=O)c12`, for which the growth is 48.9% (inactive).
With `C=C1CC[C@@H]2[C@](C)(COC(C)=O)[C@H](OC(C)=O)CC[C@@]2(C)[C@@H]1CC(Nc1ccc(S(=O)(=O)Nc2cc(C)on2)cc1)C1=CCOC1=O` (stereo partly specified), the growth is 30.5% (inactive).
Turning to `COc1ccc(C2=NN(C(=O)c3cc(OC)c(OC)c(OC)c3)C(c3ccc(C#N)cc3)C2)cc1OC` (stereo unspecified), the growth was 15.1% (inactive).
In the case of `O=C1/C(=N/O)CCc2ccccc21`, the growth was 89.3% (inactive).
As for `O=C(/C=C/c1cccnc1)NCCCCC1CCCN(C(=O)c2ccccc2)C1` (stereo unspecified), the growth is 43.9% (inactive).
On the same count and under the same terms, in the case of `COc1ccc2nc(NC(=O)c3cc(-c4ccc(F)cc4)n4nc(-c5ccccc5)cc4n3)sc2c1` it was 74.1% (inactive); in that of `COc1cc(/C=C/C(=O)N2CCN(C(=O)/C=C/c3ccccc3)CC2)cc(OC)c1OC`, 118% (inactive); in that of `O=C1C[C@@H]2/C(=C(O)\C=C\c3ccccc3)C(=O)C=C[C@@H]2O1`, -91% (active).
As for `COc1cc(/C=C/c2nnc(-c3cc(-c4ccccc4)n[nH]3)o2)cc(OC)c1OC`, the growth was 103% (inactive).
On the same count and under the same terms, the result for `O=[N+]([O-])c1ccc2c(c1)S(=O)c1cc([N+](=O)[O-])ccc1N2` reads 102% (inactive).
Take `C/C(=C\CCc1ccoc1)CC/C=C(\C)CCCN1CCC(CO)CC1`: the growth is 44.6% (inactive).
On to `COc1cc(C2NC(c3ccc(Cl)cc3)C(C)/C(=N/NC(N)=S)C2C)cc(OC)c1OC` (stereo unspecified), for which the growth is 88.6% (inactive).
Regarding `CCC(CC)NCCCCCNc1cc(OC)cc2cccnc12`, the growth was 98.6% (inactive).
In the case of `CCOc1nc(-c2ccccc2)cc2c(O)c(C(=O)n3nc(C)cc3C)[nH]c(=O)c12`, the growth was 106% (inactive).
On the same count and under the same terms, in the case of `O=C(/C(=N/O)S(=O)(=O)c1ccccc1)c1cccs1` it was 107% (inactive); in that of `COc1cc(C2NC(c3ccc(Cl)cc3)C(C)C(=NC(=O)c3cnccn3)C2C)cc(OC)c1OC` (stereo unspecified), 90.7% (inactive); in that of `COc1ccc2c(c1)C(=O)/C(=C/c1ccc([N+](=O)[O-])s1)O2`, -19.3% (active).
On the same count and under the same terms, the result for `COc1cc(C(=O)/C=C/c2cccnc2Nc2ccccc2)cc(OC)c1OC` reads -88.2% (active); that for `CCCCn1c(Cc2ccc(Cl)cc2)nc2cc(OC)c(OC)cc2c1=O`, 76.1% (inactive).
With `OCCOc1c(Cl)cc(Cl)cc1Cl`, the growth was 115% (inactive).
For the compound `COc1ccc2nc3cc(Cl)ccc3c(N3CCN(c4ccnc(Nc5ccc(F)cc5)n4)CC3)c2c1`, the growth is 79.1% (inactive).
As for `COc1ccc(-c2cc(Cc3cccs3)c(=O)n(Cn3ccc4ccccc43)n2)cc1`, the growth was 110% (inactive).
On the same count and under the same terms, the result for `CCc1[nH]nc(-c2ccc(OC)cc2)c1-c1ccccc1OCCN(CC)CC` reads 106% (inactive).
With `COc1ccc(-c2cc(C(=O)Nc3nc4cc(C)c(C)cc4s3)nc3cc(-c4ccccc4)nn23)cc1OC`, the growth was 112% (inactive).
As for `Nc1ccc2c3c(cccc13)-c1ccccc1-2`, the growth is 87.8% (inactive).
`COc1cccc(-c2nnc(N)o2)c1`: the growth is 106% (inactive).
With `COc1cc2c(cc1OCCCOc1ccc(-c3cc4ccccc4c4ccccc34)cc1)N=C[C@@H]1CCCN1C2=O`, the growth is -20.4% (active).
